# Experimental data as given in PubChem BioAssay AID743445 (Broad Institute, 2014).
# About 1,700 (0.55%) of roughly 310,000 compounds were called active. For the sample, actives were picked, then their nearest neighbours and some compounds at random. A number with no mark means an inactive call. Cut-off read from the data, not from the text of the source: active = inhibition above about 50%; inactive = the rest.
# Target: Histone-lysine N-methyltransferase NSD2 (Homo sapiens) (UniProt O96028)
# Test: blockers of NSD2 lysine methylation activity – biochemical, AlphaScreen, single concentration, set 2, primary screen (AID 743445)
# Details: NSD2 peptide methylation, 120 min, at 12.5 µM, hits give high values
# Sequence of Histone-lysine N-methyltransferase NSD2 (Homo sapiens) (O96028 whole entry, looked up): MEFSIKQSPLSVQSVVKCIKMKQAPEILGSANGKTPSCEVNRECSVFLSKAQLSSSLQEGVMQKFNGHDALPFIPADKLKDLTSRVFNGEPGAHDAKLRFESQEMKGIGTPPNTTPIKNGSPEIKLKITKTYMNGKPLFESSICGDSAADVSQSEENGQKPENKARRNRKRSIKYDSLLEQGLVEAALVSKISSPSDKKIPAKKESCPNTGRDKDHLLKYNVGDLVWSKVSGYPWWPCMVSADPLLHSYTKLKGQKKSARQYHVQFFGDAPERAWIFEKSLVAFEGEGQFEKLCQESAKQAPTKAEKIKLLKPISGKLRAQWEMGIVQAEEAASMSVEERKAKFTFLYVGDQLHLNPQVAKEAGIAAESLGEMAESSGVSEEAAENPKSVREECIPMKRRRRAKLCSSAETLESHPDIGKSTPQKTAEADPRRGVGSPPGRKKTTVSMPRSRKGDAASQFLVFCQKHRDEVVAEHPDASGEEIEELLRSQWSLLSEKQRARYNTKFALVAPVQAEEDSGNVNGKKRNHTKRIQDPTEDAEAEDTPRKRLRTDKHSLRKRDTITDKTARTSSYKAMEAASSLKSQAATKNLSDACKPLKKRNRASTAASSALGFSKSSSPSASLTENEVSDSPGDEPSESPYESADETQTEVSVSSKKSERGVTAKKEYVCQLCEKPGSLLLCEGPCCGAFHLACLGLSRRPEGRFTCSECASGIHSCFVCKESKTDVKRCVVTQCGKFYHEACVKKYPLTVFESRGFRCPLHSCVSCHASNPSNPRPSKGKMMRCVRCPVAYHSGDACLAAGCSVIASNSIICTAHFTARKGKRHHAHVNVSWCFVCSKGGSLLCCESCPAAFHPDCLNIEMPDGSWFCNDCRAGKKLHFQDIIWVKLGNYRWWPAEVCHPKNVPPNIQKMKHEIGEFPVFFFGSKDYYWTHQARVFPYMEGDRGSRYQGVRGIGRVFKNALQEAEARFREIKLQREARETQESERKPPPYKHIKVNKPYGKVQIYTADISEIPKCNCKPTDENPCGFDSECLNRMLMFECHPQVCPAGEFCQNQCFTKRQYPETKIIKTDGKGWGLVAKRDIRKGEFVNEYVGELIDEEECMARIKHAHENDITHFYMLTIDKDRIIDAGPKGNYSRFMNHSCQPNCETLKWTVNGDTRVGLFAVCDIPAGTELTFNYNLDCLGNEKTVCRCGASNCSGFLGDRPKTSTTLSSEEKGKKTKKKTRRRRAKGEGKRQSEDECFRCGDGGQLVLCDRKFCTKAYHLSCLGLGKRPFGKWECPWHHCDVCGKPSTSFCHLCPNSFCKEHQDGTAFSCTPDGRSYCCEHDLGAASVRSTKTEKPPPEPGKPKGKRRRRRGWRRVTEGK
row,SMILES,inhibition
1,COc1ccc(CSc2nnc(SCC(=O)Nc3ccccc3C(F)(F)F)s2)cc1,0.831%
2,COc1ccc(C(=O)CSc2nnc(-c3cnccn3)n2-c2ccc(C)cc2)cc1,-4.12%
3,CC(=O)NC(c1ccccc1)c1nc(-c2cccc(C(C)C)c2)cs1 (stereo unspecified),3.74%
4,O=C(CSc1nc2ccccc2s1)N=Nc1c(O)[nH]c2ccccc12,2.59%
5,Cc1ccc(-n2c(SCC(=O)Nc3ccc(S(=O)(=O)Nc4nccs4)cc3)nnc2-c2ccncc2)cc1,6.51%
6,COc1ccccc1N(C)S(=O)(=O)c1ccc(C(=O)NC2CCCCCC2)cc1,50.3% (active)
7,CCOc1cc(/C=C/C(=O)OCC(=O)NCCN2C(=O)CSC2=O)ccc1OCC(C)C,128% (active)
8,CCNC(=O)C1(C)CCCN(C(=O)c2ccc3ccccc3n2)C1 (stereo unspecified),104% (active)
9,Cc1ccc(CSc2nnc(SCC(=O)NN=Cc3cc(Br)ccc3F)s2)cc1,-1.85%
10,O=C(CSc1nc2ccccc2s1)NN=Cc1ccc(O)cc1O,9.45%
11,Cc1[nH][nH]c(=O)c1C(c1ccc2c(c1)OCO2)c1c(C)[nH][nH]c1=O,84.4% (active)
12,CC1(C)Cc2c(sc3nnn(Cc4ccc(Cl)cc4Cl)c(=O)c23)CO1,8.41%
13,Cc1ccc(-n2c(SCC(=O)Nc3cccc4ccccc34)nnc2-c2ccco2)cc1,-0.2%
14,Fc1ccc2nc(COCc3nc4ccc(F)cc4[nH]3)[nH]c2c1,-1.4%
15,Cc1ccc(-n2c(SCC(=O)Nc3ccc(S(=O)(=O)Nc4nccs4)cc3)nnc2-c2cccnc2)cc1,6.22%
16,CN(C)S(=O)(=O)c1cccc(C(=O)N/N=C\c2ccco2)c1,3.26%
17,CCN1CCCC1CNC(=O)c1ccc2c(c1)NC(=O)/C(=C\c1ccccc1F)S2 (stereo unspecified),21.8%
18,O=C(O)c1ccccc1N=N/C(=N/Nc1cc(S(=O)(=O)O)ccc1O)c1ccccc1,70.7% (active)
19,CCOC(=O)c1c(C)[nH]c(C(=O)NCCN2CCOCC2)c1C,74.8% (active)
20,OC[C@@H]1CN(Cc2cccs2)C[C@H](n2cnc3c(NC4CCCC4)ncnc32)O1,-1.52%
21,COc1ccc(S(=O)(=O)NCCCc2ccccc2)cc1,-2.03%
22,Cc1ccccc1-n1nc(C)c2cc(C(=O)NC3CC3)sc21,0.032%
23,CCOC(=O)N1CCC(NC(=O)C(NS(=O)(=O)c2ccc3c(c2)CCN3C(=O)CC)C(C)C)CC1 (stereo unspecified),17.1%

row,SMILES,inhibition
1,O=C(CSc1nc2c(c(=O)[nH]1)CCCC2)N1CCCCC1,-1.56%
2,O=C1C=C(NS(=O)(=O)c2ccccc2)C(=O)c2ccccc21,16.2%
3,O=C(CSc1nnnn1-c1ccccc1)NCc1ccco1,-2.53%
4,COc1ccc(-n2c(SCC(=O)Nc3ccc4c(c3)OCCO4)nnc2-c2ccc(Cl)cc2)cc1,3.06%
5,O=C(Nc1ccccc1[N+](=O)[O-])C1C(c2ccccc2)=C1c1ccccc1,-5.32%
6,CCCC1CCC2(CCCN2CCOC(=O)NCc2ccccc2)CC1 (stereo unspecified),-1.02%
7,Cc1cc(=O)[nH]c(N/N=C/c2c(C)nn(-c3ccccc3Cl)c2Cl)n1,69.3% (active)
8,NC1=CC(=O)C(=O)c2cccnc21,122% (active)
9,C=CCn1c(SCC(N)=O)nnc1-c1ccccc1OC,-2.46%
10,CC(=O)CC(CC(=O)NC1CCCCC1)c1ccccc1 (stereo unspecified),-4.05%
11,O=C(NCc1ccco1)c1nc2ncccn2n1,-4.87%
12,COC(=O)[C@H](Cc1ccccc1)NC(=O)Nc1ccc(OC)cc1,-1.09%
13,O=C(Nc1ccc(Cl)cc1)C1Cc2c(-c3ccc4c(c3)OCO4)ccnc2O1 (stereo unspecified),-1.29%
14,CCOC(=O)c1ccccc1OC(=O)Oc1ccccc1C(=O)OCC,-0.93%
15,O=C(NC(c1ccc(Cl)cc1)c1cnccn1)C1CCN(Cc2ccc(Cl)cc2)CC1 (stereo unspecified),-0.128%
16,O=C(Nc1ccccc1C(=O)Nc1ccc(F)cc1)c1ccccc1F,0.274%
17,COc1cc(NC(=O)c2cc(-c3ccc(F)cc3OC(C)C)n[nH]2)cc(OC)c1OC,-1.66%
18,CCN(CC)S(=O)(=O)c1ccc(N2CCOCC2)c(NC(=O)C2COc3ccccc3O2)c1 (stereo unspecified),-0.001%
19,COc1cc(C(=S)NC2CCCCC2)ccc1O,6.51%
20,Cc1ccccc1NC(=O)Cn1nnc(-c2ccccc2F)n1,-1.41%
21,Cc1ccc(/C=N/NC(=O)c2cc3ccccc3cc2O)o1,50% (active)
22,Cc1cc(=O)[nH]c(N/N=C/c2ccc3c(c2)OCCO3)n1,-3.07%
23,C/C(CC(=O)NC(C)(C)C)=N\NC(=O)c1ccco1,-3.83%

row,SMILES,inhibition
1,CCc1nc2c(OCCOc3ccccc3)cccn2c1N(C)C(=O)c1ccc(OC)cc1,-0.87%
2,CCN1CCCC1Cn1cnc2c([nH]c3cc(OC)ccc32)c1=O (stereo unspecified),-4.76%
3,Cc1cc(=O)[nH]c(SCC(=O)Nc2ccc(F)cc2F)n1,-12.4%
4,O=C(NCc1ccco1)c1nc(-c2ccccc2)n(-c2ccccc2)n1,59.6% (active)
5,Cc1cc(C)cc(C(=O)NCCN2CCOCC2)c1,4.87%
6,Cc1ccc(Cn2cc(COC(=O)N(C)Cc3ccccc3)nn2)cc1,-1.9%
7,CCN(CC)CCCC(C)n1c2nc(=O)[nH]c(=O)c-2nc2cc(Cl)ccc21 (stereo unspecified),187% (active)
8,CCOC(=O)c1c(C)[nH]c2c1-c1ccccc1C(=O)C2=O,82.9% (active)
9,CC(=O)Nc1ccc(-c2ccnc3c2CC(C(=O)NC(C)C)O3)cc1 (stereo unspecified),-0.999%
10,COc1cccc(N2CCN(CC(=O)N(C)Cc3ccc(F)cc3)CC2)c1,2.97%
11,CCOC(=O)c1nnn(-c2nc(OC)nc(N(C)C)n2)c1-c1ccccc1,-2.39%
12,COC(=O)c1ccc(CSc2nnc(N)s2)o1,-2.67%
13,Cc1ccc(NC(=O)Cc2cccc(F)c2)c(S(=O)(=O)N2CCOCC2)c1,-1.61%
14,CCC(=O)N1CCc2cc(S(=O)(=O)NC(C(=O)N3CCc4ccccc4C3)C(C)C)ccc21 (stereo unspecified),59.8% (active)
15,Cc1ccnc(N2CCC(C(=O)NC3CCCCCC3)CC2)n1,90.5% (active)
16,Cc1nn(-c2ccccc2)c(Cl)c1/C=C/C(=O)c1ccc(O)cc1,-0.695%
17,COc1ccccc1CNC(=O)c1cc(-c2cc(F)ccc2OC)n[nH]1,4.87%
18,Cc1sc2ncnc(SCC(=O)Nc3ccc(CN4CCCC4)cc3)c2c1C,56.5% (active)
19,CC(=O)Nc1cccc(-c2cc3nc(NCc4cccnc4)n(C)c(=O)c3s2)c1,-4.37%
20,O=C(CNS(=O)(=O)c1ccccc1F)N1CCN(c2ccccn2)CC1,-3.13%
21,c1ccc(CNCc2ccc(CNCc3ccccc3)cc2)cc1,1.25%
22,COc1ccc(-n2c(SCC(=O)Nc3ccc4cn[nH]c4c3)nnc2-c2cccnc2)cc1,10.9%
23,Cc1ccccc1NC(=O)CCOc1ccccc1,-2.79%

row,SMILES,inhibition
1,CC1CCN(CCC(=O)Nc2ccccc2)CC1,51.1% (active)
2,CC(C)NC(=O)C1(C)CCCCCN1C(=O)c1ccc(-c2ccccc2)cc1 (stereo unspecified),-1.44%
3,C=CCc1cccc2cc(C(=O)OCC)c(=O)oc12,3.09%
4,O=C(Cc1cccs1)Nc1nnc(SCc2ccc(F)cc2)s1,0.676%
5,Cc1ccc(S(=O)(=O)N[C@H](CO)C(C)C)cc1,-1.39%
6,COC(=O)[C@H](Cc1ccccc1)NC(=O)Nc1ccc(S(N)(=O)=O)cc1,59.7% (active)
7,O=C(Nc1cc(F)cc(F)c1)OC1CCC12CCC(c1ccccc1)CC2 (stereo unspecified),-4.2%
8,COc1ccc(CNC(=O)c2nnn(CC(=O)Nc3cc(C)cc(C)c3)c2N)cc1,0.097%
9,O=C(NNS(=O)(=O)Cc1ccccc1)c1ccc([N+](=O)[O-])cc1,-3.19%
10,CCOc1ccc(N(CC(=O)Nc2c(C)n(C)n(-c3ccccc3)c2=O)S(=O)(=O)c2ccc(Cl)s2)cc1,0.729%
11,Cc1nc2ccc(C(=O)N3CCN(C(=O)C(C)(C)C)CC3)cc2n1C1CCCC1,-2.3%
12,COc1ccc(CSc2nnc(-c3cccc(C)c3)n2C)cc1,0.584%
13,CN(C(=O)CCN1C(=O)/C(=C/c2ccccc2F)SC1=S)C1CCS(=O)(=O)C1 (stereo unspecified),-1.43%
14,COc1ccc(-n2c(SCC(=O)NC3CCCC3)nnc2-c2ccncc2)cc1,7.3%
15,COc1ccc(/C=N/Nc2cc(N3CCOCC3)nc(C)n2)c(OC)c1,7.29%
16,C=CCc1cccc2cc(C(=O)NC3CCCC3)c(=O)oc12,-2.76%
17,CCOc1ccc(Cl)cc1-c1cc(C(=O)NCc2cccs2)[nH]n1,0.509%
18,CC(=O)Nc1ccc(S(=O)(=O)N2CCSCC2)cc1,-0.875%
19,O=C(NCc1ccc(Cl)cc1)C1CCCN(c2nc3ccccc3o2)C1 (stereo unspecified),-10.7%
20,CC(C)CSc1nnc(-c2cccnc2)n1Cc1ccccc1,-2.26%
21,CCNC(=O)C1(C)CCCN(C(=O)c2c(C)noc2C)C1 (stereo unspecified),-2.53%
22,CCOc1ccccc1C(=O)Nc1cccc(C(=O)Nc2cc(C)ccn2)c1,1.28%
